{
  "source": "PubChem BioAssay (Tox21)",
  "experiment": "p53 small molecule agonists, cell-based qHTS assay with human liver microsomes: qHTS cell viability counter screen (AID 1963579); further: nearly all actives have a fitted effect of over 45% in size",
  "outline": "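Luminescent CellTiter-Glo read-out, 30 min at room temperature, gauged cytotoxicity in p53RE-bla cells exposed 16 h at 37 C to DMSO-dissolved compounds with metabolic activation by human liver microsomes and NADPH, each 0.5 mg/mL final.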",
  "note": "Inconclusive results are not listed. A call without a number means that no potency is given here. Activity calls are given as the source filed them. The call rests on the fitted dose curve. Potency means the concentration at half of the fitted maximal effect.",
  "data": [
    {"smiles": "O=c1cc(-c2ccccc2)oc2ccc3ccccc3c12", "values": [
      {"measurement": "Potency", "value": "inactive"}
    ]},
    {"smiles": "Clc1ccc(C(Cn2ccnc2)OCc2c(Cl)cccc2Cl)c(Cl)c1", "note": "(centres undefined)", "values": [
      {"measurement": "Potency", "value": "inactive"}
    ]},
    {"smiles": "CCOc1ccc([N+](=O)[O-])cc1", "values": [
      {"measurement": "Potency", "value": "41.4 µM (active)"}
    ]},
    {"smiles": "CC(CCc1ccccc1)NCC(O)c1ccc(O)c(C(N)=O)c1", "note": "(centres undefined)", "values": [
      {"measurement": "Potency", "value": "inactive"}
    ]},
    {"smiles": "CCCCCCCC[Si](OCC)(OCC)OCC", "values": [
      {"measurement": "Potency", "value": "inactive"}
    ]},
    {"smiles": "Cc1ccc(OC(=O)c2ccccc2O)cc1", "values": [
      {"measurement": "Potency", "value": "inactive"}
    ]},
    {"smiles": "O=C(O)CNC(=O)c1ccc([N+](=O)[O-])cc1", "values": [
      {"measurement": "Potency", "value": "inactive"}
    ]},
    {"smiles": "Cc1ccc2sc3cccc(C)c3c2c1", "values": [
      {"measurement": "Potency", "value": "inactive"}
    ]},
    {"smiles": "c1ccc(CN(CC2=NCCN2)c2ccccc2)cc1", "values": [
      {"measurement": "Potency", "value": "inactive"}
    ]}
  ]
}
